# Reference: PubChem BioAssay
# Activity calls are given as the source filed them.
# Assays:
# [1] = molecular target: Albumin (Bos taurus) (UniProt P02769); experiment: compounds binding labelled BSA control protein – biochemical, small-molecule microarray, Alexa647 label, 635/667 nm fluorescence, artefact control for SMM control protein annotation, profiling panel (AID 1118); details: BSA-A647 binding, fluorescence 635 nm, higher = more signal;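 note: score merges 667 nm emission intensity and signal-to-noise per printed compound spot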
# [2] = probe aXIP binding to arrayed compounds – biochemical, NeuroSMM set, 635/667 nm fluorescence, primary screen (AID 1119); details: small-molecule microarray, higher = more signal, called active from +8 up or from −8 down;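 note: probe is the protein aXip251-270 applied at 1 µg/mL to compound-printed slides; binding of probe to printed compounds measured as 667 nm fluorescence plus signal to noise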
# [3] = probe aNOTCH3 binding on compound microarray – biochemical, small-molecule microarray, 635/667 nm fluorescence, primary screen (AID 1120); details: higher = more signal;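 note: probe is a biotin-tagged antibody raised against NOTCH3 rather than NOTCH3 protein; score merges spot fluorescence near 667 nm with spot signal to noise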
# [4] = probe aNOTCH2 binding on compound microarray – biochemical, small-molecule microarray, 635/667 nm fluorescence, primary screen (AID 1121); details: higher = more signal;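 note: score merges feature fluorescence read at 667 nm with its signal to noise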
# [5] = molecular target: Carbonic anhydrase 2 (Homo sapiens) (UniProt P00918); experiment: compounds binding carbonic anhydrase 2 – biochemical, small-molecule microarray, Alexa647-labelled CAII, profiling panel (AID 1122); details: CAII-A647 binding fluorescence, higher = more signal
# [6] = COS7 lysate on small-molecule microarray, probe aHis, 635 nm (AID 1123); details: COS7 cell lysate, fluorescence, higher = more signal;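 note: z-score combines 667nm fluorescence intensity with signal-to-noise per printed compound spot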
# [7] = probe aLAP1 signal on lysate-treated microarray – cell lysate, small-molecule microarray, COS7 lysate, primary screen (AID 1124); details: probe aLAP1, fluorescence, higher = more signal;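 note: lysate comes from COS7 cells expressing LAP1 and is applied at 0.3 µg/mL; score merges spot fluorescence near 667 nm with signal-to-noise over triplicate slides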
# [8] = test system: Sam68 (KHDRBS1); experiment: compounds binding KHDRBS1 protein – biochemical, small-molecule microarray, 635 nm fluorescence, primary screen (AID 1125); details: higher = more signal;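 note: score merges 667 nm channel intensity with signal to noise over triplicate slides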
# [9] = test system: Chordin-like protein 2 (CHRDL2); experiment: compounds binding chordin-like 2 – biochemical, small-molecule microarray, 635 nm fluorescence, primary screen (AID 1126); details: fluorescence 635 nm, higher = more signal;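 note: printed compound slides probed with Chrdl2 protein at 4 µg/mL for 1 h at 4 C; score merges 667 nm emission intensity with signal to noise over three replicate slides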
# [10] = molecular target: Concanavalin-A (Canavalia ensiformis) (UniProt P02866); experiment: compounds binding concanavalin A lectin – biochemical, small-molecule microarray, Alexa647 label, 635 nm, artefact control for SMM control protein annotation, primary screen (AID 1127); details: ConA-A647 binding fluorescence, higher = more signal;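 note: z combines 667 nm emission intensity with signal-to-noise across three replicate slides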
# [11] = compounds binding Alexa647 anti-His antibody – biochemical, small-molecule microarray, 635 nm fluorescence, artefact control for SMM control protein annotation, primary screen (AID 1128); details: higher = more signal;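 note: score merges feature fluorescence with signal-to-noise for each printed compound spot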
# [12] = test system: Human papillomavirus type 1a E7 protein (residues 1-88); experiment: HPV1a E7 small-molecule binders, primary screen, biochemical, small-molecule microarray, residues 1-88, 635 nm (AID 1129); details: small-molecule microarray binding, fluorescence 635 nm; higher = more signal
# [13] = molecular target: Focal adhesion kinase 1 (Homo sapiens) (UniProt Q05397); experiment: PTK2 protein binding on printed compound slides – biochemical, small-molecule microarray, 635/667 nm fluorescence, BSA, DTT, primary screen (AID 1130); details: 635 nm fluorescence, higher = more signal;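 note: composite of spot emission at 667 nm and signal to noise over triplicate slides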
# [14] = test system: Fibrinogen (Alexa647-labelled); experiment: Alexa647-fibrinogen binding to printed small molecules – biochemical, small-molecule microarray, 635/667 nm fluorescence, artefact control for SMM control-protein annotation, profiling panel (AID 1131); details: fibrinogen-A647 binding fluorescence, higher = more signal;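 note: z-score merges 667 nm fluorescence with per-spot signal-to-noise over triplicate slides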
# [15] = molecular target: Follistatin (Homo sapiens) (UniProt P19883); experiment: FST protein binding to printed compounds – biochemical, small-molecule microarray, 635/667 nm fluorescence, primary screen (AID 1132); details: 635 nm fluorescence, higher = more signal
# [16] = molecular target: Fibroblast growth factor 2 (Homo sapiens) (UniProt P09038); experiment: basic fibroblast growth factor binding to printed compounds – biochemical, small-molecule microarray, 635/667 nm fluorescence, primary screen (AID 1133); details: FGF2, fluorescence 635/667, higher = more signal
# [17] = JC-1 mitochondrial potential readout, lung cancer cells – cell-based, A549, JC-1 fluorescence, basal, 24 h, 100 nL, profiling panel (AID 1138); details: higher = more signal;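 note: A549 lung adenocarcinoma cells under basal conditions with no added stimulus; test concentration not given here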
# [18] = test system: Lefty1; experiment: Lefty1 protein binding to printed compounds – biochemical, small-molecule microarray, 635/667 nm fluorescence, primary screen (AID 1139); details: fluorescence 635/667, higher = more signal
# [19] = test system: wheat germ agglutinin (Triticum aestivum), Alexa647-labelled; experiment: Alexa647-WGA lectin binding to printed small molecules – biochemical, small-molecule microarray, 635/667 nm fluorescence, artefact control for SMM control-protein annotation, profiling panel (AID 1140); details: WGA-A647 binding, 635 nm fluorescence, higher = more signal;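 note: score merges 667 nm feature emission with signal to noise over triplicate slides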
# [20] = molecular target: Luciferin 4-monooxygenase (Photinus pyralis) (UniProt P08659); experiment: inhibition of purified Photinus pyralis luciferase – biochemical, luminescence, purified enzyme, 2006 set, primary screen (AID 1141); details: purified firefly luciferase, SteadyGlo luminescence, 30 min; higher = more signal, called active from +8 up or from −8 down;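 note: cell-free assay with purified firefly luciferase at 100 ng per well in PBS; test concentration not given here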
# Luciferin 4-monooxygenase (Photinus pyralis), sequence (P08659 whole entry, looked up): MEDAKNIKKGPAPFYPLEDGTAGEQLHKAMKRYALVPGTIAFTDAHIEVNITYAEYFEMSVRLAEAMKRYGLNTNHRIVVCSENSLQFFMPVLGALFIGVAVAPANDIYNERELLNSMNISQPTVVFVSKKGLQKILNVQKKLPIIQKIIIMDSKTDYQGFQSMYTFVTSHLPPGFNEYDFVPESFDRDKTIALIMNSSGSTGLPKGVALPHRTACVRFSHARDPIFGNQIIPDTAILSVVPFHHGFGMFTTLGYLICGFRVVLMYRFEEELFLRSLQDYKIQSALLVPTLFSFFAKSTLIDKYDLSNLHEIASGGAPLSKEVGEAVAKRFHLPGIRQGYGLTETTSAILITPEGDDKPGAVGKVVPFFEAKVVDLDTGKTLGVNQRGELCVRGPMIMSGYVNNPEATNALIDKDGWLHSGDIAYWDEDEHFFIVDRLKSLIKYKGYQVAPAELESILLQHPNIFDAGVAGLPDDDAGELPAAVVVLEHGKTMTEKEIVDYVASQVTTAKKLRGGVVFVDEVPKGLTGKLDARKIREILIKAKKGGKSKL
# Fibroblast growth factor 2 (Homo sapiens), sequence (P09038 whole entry, looked up): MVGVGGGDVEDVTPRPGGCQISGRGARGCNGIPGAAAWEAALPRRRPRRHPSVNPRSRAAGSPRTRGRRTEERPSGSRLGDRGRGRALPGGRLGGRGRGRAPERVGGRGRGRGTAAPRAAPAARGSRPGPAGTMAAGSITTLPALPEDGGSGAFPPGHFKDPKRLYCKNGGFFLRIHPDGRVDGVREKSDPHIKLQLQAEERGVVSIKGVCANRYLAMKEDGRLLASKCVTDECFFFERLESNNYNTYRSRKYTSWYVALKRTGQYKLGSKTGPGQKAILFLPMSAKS
# Albumin (Bos taurus), sequence (P02769 whole entry, looked up): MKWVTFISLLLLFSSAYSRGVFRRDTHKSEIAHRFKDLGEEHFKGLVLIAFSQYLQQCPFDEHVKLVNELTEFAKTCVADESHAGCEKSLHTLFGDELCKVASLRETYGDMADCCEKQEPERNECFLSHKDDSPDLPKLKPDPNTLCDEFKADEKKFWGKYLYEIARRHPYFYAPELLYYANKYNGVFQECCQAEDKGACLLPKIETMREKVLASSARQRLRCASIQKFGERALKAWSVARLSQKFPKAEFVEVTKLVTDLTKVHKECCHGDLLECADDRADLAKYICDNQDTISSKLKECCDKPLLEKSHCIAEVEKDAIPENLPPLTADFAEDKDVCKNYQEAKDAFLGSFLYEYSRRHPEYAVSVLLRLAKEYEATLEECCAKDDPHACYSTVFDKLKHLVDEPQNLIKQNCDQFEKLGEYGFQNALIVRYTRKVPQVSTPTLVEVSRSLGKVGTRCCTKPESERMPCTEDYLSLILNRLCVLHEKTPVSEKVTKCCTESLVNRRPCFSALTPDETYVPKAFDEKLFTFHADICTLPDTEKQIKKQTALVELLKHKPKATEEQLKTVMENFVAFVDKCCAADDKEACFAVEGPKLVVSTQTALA
# Follistatin (Homo sapiens), sequence (P19883 whole entry, looked up): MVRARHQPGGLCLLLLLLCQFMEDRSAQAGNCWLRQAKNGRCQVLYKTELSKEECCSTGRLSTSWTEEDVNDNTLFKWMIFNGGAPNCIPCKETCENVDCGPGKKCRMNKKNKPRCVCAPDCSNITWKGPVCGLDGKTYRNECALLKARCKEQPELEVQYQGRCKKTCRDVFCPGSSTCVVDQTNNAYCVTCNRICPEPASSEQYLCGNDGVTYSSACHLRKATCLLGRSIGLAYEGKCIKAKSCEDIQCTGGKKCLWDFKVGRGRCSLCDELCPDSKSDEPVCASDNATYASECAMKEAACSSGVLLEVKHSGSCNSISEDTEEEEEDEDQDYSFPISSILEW
# Focal adhesion kinase 1 (Homo sapiens), sequence (Q05397 whole entry, looked up): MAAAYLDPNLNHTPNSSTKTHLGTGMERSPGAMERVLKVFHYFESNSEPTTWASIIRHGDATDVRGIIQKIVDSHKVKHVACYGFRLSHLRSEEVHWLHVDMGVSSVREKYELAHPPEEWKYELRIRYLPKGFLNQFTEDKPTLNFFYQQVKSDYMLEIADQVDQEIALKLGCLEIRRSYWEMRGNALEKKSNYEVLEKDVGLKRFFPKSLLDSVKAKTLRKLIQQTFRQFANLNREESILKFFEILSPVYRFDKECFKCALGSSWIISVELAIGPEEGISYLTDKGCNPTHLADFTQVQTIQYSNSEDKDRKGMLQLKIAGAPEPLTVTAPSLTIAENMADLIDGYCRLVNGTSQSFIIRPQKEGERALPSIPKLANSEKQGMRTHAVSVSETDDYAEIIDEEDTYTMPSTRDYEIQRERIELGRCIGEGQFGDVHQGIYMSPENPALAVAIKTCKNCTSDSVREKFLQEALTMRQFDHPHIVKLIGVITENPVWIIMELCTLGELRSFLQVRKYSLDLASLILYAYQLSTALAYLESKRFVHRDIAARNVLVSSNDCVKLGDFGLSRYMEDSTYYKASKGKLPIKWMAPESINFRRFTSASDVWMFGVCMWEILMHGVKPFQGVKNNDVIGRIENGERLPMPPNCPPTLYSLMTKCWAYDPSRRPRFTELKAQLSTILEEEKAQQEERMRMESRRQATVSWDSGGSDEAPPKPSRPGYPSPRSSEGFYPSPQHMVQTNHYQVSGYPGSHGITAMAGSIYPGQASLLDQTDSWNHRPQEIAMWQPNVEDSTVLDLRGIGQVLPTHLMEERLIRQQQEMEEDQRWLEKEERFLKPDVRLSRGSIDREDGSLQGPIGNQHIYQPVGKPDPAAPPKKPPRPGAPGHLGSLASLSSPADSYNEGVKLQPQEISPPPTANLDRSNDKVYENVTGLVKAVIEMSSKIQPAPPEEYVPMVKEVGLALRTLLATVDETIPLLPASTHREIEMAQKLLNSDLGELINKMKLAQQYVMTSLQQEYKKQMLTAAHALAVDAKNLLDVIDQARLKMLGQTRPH
# Concanavalin-A (Canavalia ensiformis), sequence (P02866 whole entry, looked up): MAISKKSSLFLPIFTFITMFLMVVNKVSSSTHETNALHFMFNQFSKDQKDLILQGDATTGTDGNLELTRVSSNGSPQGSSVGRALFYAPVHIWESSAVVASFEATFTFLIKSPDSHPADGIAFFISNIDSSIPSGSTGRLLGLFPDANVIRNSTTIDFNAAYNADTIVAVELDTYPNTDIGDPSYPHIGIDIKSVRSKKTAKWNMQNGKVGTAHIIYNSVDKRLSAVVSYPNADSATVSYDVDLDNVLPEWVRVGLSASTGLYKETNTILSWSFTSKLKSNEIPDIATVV
Compound,composite z-score [1],composite Z-score [2],composite z-score [3],composite z-score [4],composite z-score [5],composite z-score [6],composite z-score [7],composite z-score [8],composite z-score [9],composite z-score [10],composite z-score [11],composite z-score [12],composite z-score [13],composite z-score [14],composite z-score [15],composite z-score [16],z-score [17],composite z-score [18],composite z-score [19],z-score [20]
COCCOC(=O)N1C(=O)[C@@]2(c3cc(C#CC4(O)CCCCCC4)ccc31)[C@H](c1ccc(O)cc1)N1[C@H](c3ccccc3)[C@H](c3ccccc3)OC(=O)[C@H]1[C@@H]2C(=O)N1CCCCCCC1,0.304,-0.0498 (inactive),0.295,-0.123,0.267,1.33,0.855,1.24,0.33,0.423,1.01,1.19,0.817,0.605,1.39,0.608,0.7,0.851,0.907,-0.552 (inactive)
CC1CC/C=C\[C@H]2OC34C=CCN(Cn5nnc6ccccc65)C(=O)[C@H]3N(CCCCCCO)C(=O)[C@@H]4C2C(=O)O1 (stereo not given in full),-0.252,0.347 (inactive),-0.427,-0.214,0.398,-0.0339,0.523,-0.682,-1.25,0.257,0.965,-0.506,-0.121,-0.627,-1.45,-1.09,0.966,-0.654,-0.435,0.152 (inactive)
CN1C(=O)C2C(C1=O)C1C=C(CCCO)C2C(C2CC2)N1Cc1cccc(OC(F)(F)F)c1 (stereo not given),1.04,0.35 (inactive),0.0934,-0.023,0.911,2.55,0.956,1.3,-0.535,0.983,1.37,0.925,1.35,0.0349,-0.0603,-0.862,-0.198,0.0613,1.04,-0.478 (inactive)
COC(=O)[C@@]1(Cc2ccccc2)[C@H]2c3cc(C(=O)N(C)C)n(Cc4ccc(S(C)(=O)=O)cc4)c3C[C@H]2CN1C(=O)c1ccccc1,1.13,-0.368 (inactive),0.364,0.199,0.647,2.9,0.722,0.296,-0.755,1.08,3.21,0.884,1.31,0.989,-0.0741,-0.277,-0.699,-0.367,1.13,1.6 (inactive)
COc1cc(C(O)C2C=CC3C(=O)N(c4ccccc4)C(=O)C3N2Nc2ccccc2F)cc(OC)c1OC (stereo not given),0.834,0.0894 (inactive),0.0436,0.0409,0.648,3.14,0.443,1.32,-0.755,1.1,1.66,1.28,0.337,1.03,0.233,-0.171,-0.374,0.323,0.792,-0.397 (inactive)
CC(C)N1C(=O)c2ccccc2[C@](C)(C(=O)NCC(F)(F)F)[C@@H]1c1ccc(CO)cc1,-0.267,-0.415 (inactive),-0.407,0.0344,0.852,2.55,1.14,-0.701,-0.912,-1.22,-0.851,-0.432,-0.749,-1.07,-1.02,-0.337,0.607,-1.5,0.594,-1.17 (inactive)
